Test results: PubChem BioAssay AID2283172 (EPA ToxCast)
Active and inactive are the calls of the source. Rule for the calls: active = hit-call score of the fitted dose curve at least 0.9, where 1 is the maximum; inactive = score below 0.9.

Target: human LYN Proto-Oncogene, Src family Tyrosine Kinase (LynB), LYN (gene 4067) (UniProt P07948)
Assay: NVS_ENZ_hLynB: NovaScreen (NVS) Enzymatic Assay for human LYN Proto-Oncogene, Src family Tyrosine Kinase (LynB)
Experimental: NVS_ENZ_hLynB is a biochemical, single-readout assay that uses extracted gene-proteins in a cell-free assay. Measurements were taken 1 hour after chemical dosing in a 384-well plate.NVS_ENZ_hLynB is one of one assay component(s) measured or calculated from the NVS_ENZ_hLynB assay. It is designed to make measurements of enzyme activity, a form of enzyme reporter, as detected with fluorescence intensity signals by Fluorescence and electrophoretic mobility shift technology.Data from the assay component NVS_ENZ_hLynB was analyzed into 1 assay endpoint. This assay endpoint, NVS_ENZ_hLynB, was analyzed in the positive analysis fitting direction relative to DMSO as the negative control and baseline of activity. Using a type of enzyme reporter, loss-of-signal activity can be used to understand changes in the enzymatic activity as they relate to the gene LYN. Furthermore, this assay endpoint can be referred to as a primary readout, because this assay has produced multiple assay endpoints where this one serves a enzymatic activity function. To generalize the intended target to other relatable targets, this assay endpoint is annotated to the kinase intended target family, where the subfamily is non-receptor tyrosine kinase. […]

human LYN Proto-Oncogene, Src family Tyrosine Kinase (LynB), LYN (gene 4067), sequence (P07948 whole entry, looked up): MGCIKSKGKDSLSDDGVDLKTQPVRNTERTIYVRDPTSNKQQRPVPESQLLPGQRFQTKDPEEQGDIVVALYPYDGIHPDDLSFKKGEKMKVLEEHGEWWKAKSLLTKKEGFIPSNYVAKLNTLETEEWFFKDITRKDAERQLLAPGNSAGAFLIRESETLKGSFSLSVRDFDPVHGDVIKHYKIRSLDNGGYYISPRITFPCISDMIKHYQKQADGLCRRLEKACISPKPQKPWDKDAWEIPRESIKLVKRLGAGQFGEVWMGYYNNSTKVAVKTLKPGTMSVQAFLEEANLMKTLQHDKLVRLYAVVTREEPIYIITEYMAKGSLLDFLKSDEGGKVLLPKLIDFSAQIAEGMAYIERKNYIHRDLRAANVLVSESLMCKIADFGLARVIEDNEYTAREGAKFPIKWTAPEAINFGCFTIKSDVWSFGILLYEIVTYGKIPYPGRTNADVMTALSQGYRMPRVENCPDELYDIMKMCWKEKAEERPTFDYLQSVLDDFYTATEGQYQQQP

Row | SMILES | outcome
1 | CCOCN(C(=O)CCl)c1c(C)cccc1CC | inactive
